The list is not random: actives were taken first. Their share in the collection is about 7.1%.
ATXN2 expr inh: ATXN2 expression inhibition | HEK-293 ATXN2-luciferase reporter, luminescence, 24 h | Potency, µM (series often up to 57 µM), without a hit: at the top dose activity change, negative = inhibition, most hits filed as inhibitors | 360,000 compounds, 0.72% hits | AID 1745845; also: potency is read from the fitted curve at half-maximal effect; % is scaled to controls: 0 for no effect and ±100 for the full control effect; nearly all actives have a fitted effect of over 55% in size
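ATXN2-luciferase reporter cells (luciferase flanked by upstream and downstream ATXN2 gene portions) were treated 24 h at 37 °C with compounds at up to 57 uM. SteadyGlo luminescence gave expression; GF-AFC fluorescence gave viability.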
PINK1 modulator: changes PINK1 expression; PINK1 immunofluorescence, high-content cytometry, 24 h; Potency, µM (top dose mostly 76.6 µM), for the others: at the top dose activation (PINK1 increase), hits mostly activators; 410,000 compounds, 0.2% hits; active = well fitted activation curve with a large enough effect; inconclusive = small, poorly fitted or top-dose-only effect; cell line not stated here; also: potency is read from the fitted curve at half-maximal effect; % of control where 0% means no effect; nearly all actives have a fitted effect of over 65% in size
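Stable cell line treated 24 h with compounds at 5 concentrations (CCCP controls), then fixed and immunostained for PINK1 plus nuclear and cell stains; PINK1 immunofluorescence quantified by laser-scanning microplate cytometry.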
S2 tox: cell viability loss in ATXN counter-screen. S2 cells (HEK-293 line with an ATXN2-luciferase reporter) viability, CellTiter-Fluor protease fluorescence, 24 h. Potency, µM (doses to about 56.7 µM), actives largely listed as cytotoxic. 400,000 compounds, 0.49% hits. AID 651635; also: potency is read from the fitted curve at half-maximal effect; nearly all actives have a fitted effect of over 40% in size
MCF10A rereplic: DNA re-replication induction in MCF 10a cells; MCF 10A DNA re-replication, Hoechst nuclear intensity, 48 h; Potency, µM (top dose mostly 46.1 µM), inactives show at the highest dose activity, positive = re-replication, actives largely listed as activators; 350,000 compounds, 2.9% hits; AID 624296; also: potency is read from the fitted curve at half-maximal effect; % of control where 0% means no effect; nearly all actives have a fitted effect of over 50% in size
IL1B secr inh: blocks inflammasome-driven IL-1 beta release; activity change, % at 57.5 µM; THP-1 LPS/ATP IL-1B secretion, AlphaLISA, 16 h; stronger effect = lower value; 360,000 compounds, 4.7% hits; in the data active = activity change below about -50%; inconclusive = mostly about -30% to -49%; also: % is scaled to controls: 0 for no effect and ±100 for the full control effect
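Secreted IL-1B measured by AlphaLISA bead assay after 16 h compound exposure of THP-1 cells; compounds (final up to 57.5 uM) added 1 h before LPS (250 ng/mL) and ATP (1.25 mM) stimulation; lower signal means less secretion.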
SW480 rerep: DNA re-replication induction in SW480 cells; SW480 DNA re-replication, Hoechst DNA content imaging, 48 h; Potency, µM (series often up to 46.1 µM), for inactives: at the top dose re-replication activation, usual class: activators; 340,000 compounds, 1.8% hits; AID 624297; also: potency is read from the fitted curve at half-maximal effect; % of control where 0% means no effect; nearly all actives have a fitted effect of over 55% in size
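Treated cells incubate 48 hr (37 C, 5% CO2), are stained 40 min with Hoechst, and nuclear fluorescence is enumerated; a rise in nuclei with high DNA signal marks re-replication.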
Numbers without * were called inactive; i = inactive; ? = inconclusive; nt = no result given; [ ] = remark or other dose. Unless noted, calls follow the shape of the dose curve; as a rule, active = well fitted curve in the direction sought with a large enough effect; inconclusive = small, poorly fitted or top-dose-only effect, or another doubt; inactive = no such curve, though single readings can be large; an effect the other way counts as inactive or inconclusive.

SMILES	ATXN2 expr inh	PINK1 modulator	S2 tox	MCF10A rereplic	IL1B secr inh	SW480 rerep
O=C(c1ccc(O)cc1)c1ccc(Cl)cc1	25%	5%	i	-2%	-6	-2%
CCCCCCOc1ccc(C2C(=O)N(C3CCCCC3)CC(=O)N2C2CCCCC2)cc1 (stereo unspecified)	nt	2%	nt	nt	nt	nt
CC(=O)O[C@@H]1C(=O)O[C@@H]2[C@H]1OC(=O)[C@@H]2OC(C)=O	-18%	nt	i	nt	nt	nt
CNC[C@H](CC1CCCCC1)NC[C@H](CO)NCC1(c2ccccc2)CC1	?	-2%	i	?	-27	?
c1ccc2c(c1)Nc1ccncc1S2	14%	-4%	i	3%	-94*	-5%
Cn1nc(C(=O)NNC(=O)Cc2ccc(S(=O)(=O)N3CCOCC3)s2)c2ccccc2c1=O	nt	2%	i	7%	8	-7%
O=C1CCCN1c1ccc(S(=O)(=O)NCCOc2ccccc2)cc1	-18%	0%	i	-3%	0	2%[9.22 µM]
O=C(C(=O)N1CCN(c2ccccc2F)CC1)c1cn(CC(=O)N2CCCC2)c2ccccc12	nt	-1%	i	nt	-13	nt
COC(=O)c1nnn(CC(=O)NC(=O)Nc2ccccc2)c1C(=O)OC	-11%	-1%	i	?	-70*	0%
CCCCCCCC/C=C\CCCCCCCC(=O)NCCc1ccc(O)c(O)c1	16µM*	?	25µM*	1%	?	-33%
COc1ccc(CCNc2nc(-c3sc(C)nc3C)cs2)cc1OC	?	-2%	?	?	-56*	19%
CCOc1ccc2oc(C(=O)NCc3ccccc3CN3CCCC3)c(C)c2c1	?	16%	i	?	-57*	?
CCCN(CCC)CCCNC(=O)c1ccc2c(Cl)c3c(nc2c1)CCC3	-30%	-2%	i	21%	-67*	8%
CCCCCn1c(N2CCC(Cc3ccccc3)CC2)nc2c1c(=O)[nH]c(=O)n2C	?	-1%	nt	?	-87*	0%
CCc1cnc(Nc2nc(C(N)Cc3ccc(F)cc3)cs2)nc1 (stereo unspecified)	?	-1%	nt	nt	-62*	nt
NC(=O)CSc1ccc2nnc(-c3ccncc3)n2n1	nt	1%	nt	nt	nt	nt
O=C(CCN1C(=O)/C(=C\c2ccccc2F)SC1=S)N1CCCCC1	?	-1%	20µM*	?	?	?
CC1=C(C(=O)OC(C)C)C(c2cccc([N+](=O)[O-])c2)C(C(=O)OC2CN(C(c3ccccc3)c3ccccc3)C2)=C(N)N1 (stereo unspecified)	32µM*	nt	35µM*	21µM*	nt	?
CCNc1nc(NCC)n2c(SCC(=O)Nc3cccc(Cl)c3)nnc2n1	-16%	2%	i	0%	-16	?
Cc1cc(C)c2[nH]c(=O)c(CN(CC3CCCO3)S(=O)(=O)c3ccc4c(c3)OCCO4)cc2c1 (stereo unspecified)	-7%	21%[38.3 µM]	i	5%	?	7%
CCOC(=O)c1cnn2c(C(F)(F)F)cc(-c3ccc(Br)cc3)nc12	nt	4%	nt	nt	nt	nt
COc1ccc(N(C(=O)c2ccccc2C)S(=O)(=O)c2cccs2)cc1	-13%	3%	i	1.2µM*	80	2.6µM*
O=C(Nc1ccc(N2CCOCC2)c(Cl)c1)c1ccc(Br)o1	48%	3%	i	6%	-74*	1%
N#C/C(=C\c1cn(CC(=O)N2CCCC2)c2ccccc12)C(=O)NCc1ccc2c(c1)OCO2	0%	1%	i	?	-18	-4%
COc1ccc(N2CC(C(=O)Nc3cc(C(F)(F)F)ccc3N3CCCC3)CC2=O)c(OC)c1 (stereo unspecified)	-6%	5%	?	?	9	184%
COc1cc(C(=O)Oc2c(CN3CCOCC3)cc(Cl)c3cccnc23)cc(OC)c1OC	1.6µM*	6%	1.6µM*	?	33	?
c1cn2c(NC3CCCCC3)c(-c3ccc(SC4CCCCC4)cc3)nc2cn1	10%	5%	nt	?	-63*	-1%
